PubChem BioAssay (NCATS)
Results filed as inconclusive are left out. Activity calls are given as the source filed them. Unless noted, calls come from the whole dose curve.

Tests used:
[1] = qHTS for Inhibitors of the Functional Ribonucleoprotein Complex (vRNP) of Lassa (LASV) Arenavirus: LASV Primary Screen - GLuc reporter signal (AID 1347082; calls by dose curve; tested in HEK293 reporter line; note: nearly all actives have a fitted effect of over 60% in size)
[2] = qHTS for Inhibitors of the Functional Ribonucleoprotein Complex (vRNP) of Lassa (LASV) Arenavirus: Viability assay - alamar blue signal for LASV Primary Screen (AID 1347083; calls by dose curve; tested in HEK293 reporter line; note: nearly all actives have a fitted effect of over 80% in size)
[3] = qHTS for Inhibitors of the Functional Ribonucleoprotein Complex (vRNP) of Lymphocytic Choriomeningitis Arenaviruses (LCMV): Viability assay - alamar blue signal for LCMV Primary Screen (AID 1347085; calls by dose curve; tested in HEK293 reporter line; note: nearly all actives have a fitted effect of over 80% in size)
[4] = molecular target: Nucleoprotein (Lymphocytic choriomeningitis virus (strain Armstrong)) (UniProt P09992); test: qHTS for Inhibitors of the Functional Ribonucleoprotein Complex (vRNP) of Lymphocytic Choriomeningitis Arenaviruses (LCMV): LCMV Primary Screen - GLuc reporter signal (AID 1347086); note: nearly all actives have a fitted effect of over 70% in size
Chain of Nucleoprotein (Lymphocytic choriomeningitis virus (strain Armstrong)) (P09992 whole entry, looked up): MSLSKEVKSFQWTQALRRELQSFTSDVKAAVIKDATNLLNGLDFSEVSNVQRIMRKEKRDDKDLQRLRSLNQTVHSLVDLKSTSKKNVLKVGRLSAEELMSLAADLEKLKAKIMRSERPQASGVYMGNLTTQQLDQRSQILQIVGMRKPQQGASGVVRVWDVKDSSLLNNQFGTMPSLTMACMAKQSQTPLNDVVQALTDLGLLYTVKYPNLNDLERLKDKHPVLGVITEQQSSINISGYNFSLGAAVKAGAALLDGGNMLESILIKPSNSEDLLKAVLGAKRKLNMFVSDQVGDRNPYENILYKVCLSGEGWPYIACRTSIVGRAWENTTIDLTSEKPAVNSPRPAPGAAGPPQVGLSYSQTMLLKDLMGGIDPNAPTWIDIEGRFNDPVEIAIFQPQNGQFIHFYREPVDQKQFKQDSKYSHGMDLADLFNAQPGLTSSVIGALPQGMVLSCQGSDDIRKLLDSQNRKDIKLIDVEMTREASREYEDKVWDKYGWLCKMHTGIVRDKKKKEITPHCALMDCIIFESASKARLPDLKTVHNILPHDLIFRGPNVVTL

Measured: Potency
Note: series mostly up to about 57 µM.

CN(C)CCc1c[nH]c2ccc(CS(=O)(=O)N3CCCC3)cc12
inactive: all assays above

NC(=O)OCC(COC(N)=O)c1ccccc1
inactive: all assays above

O=C(O)c1ccc(-n2nc(-c3ccccc3O)nc2-c2ccccc2O)cc1
inactive: all assays above

Cc1nccn1CC1CCc2c(c3ccccc3n2C)C1=O (stereo not given)
inactive: all assays above

CN1C(=O)CC(C)(c2ccccc2)C1=O (stereo not given)
inactive: all assays above

OC(CCN1CCCC1)(c1ccccc1)C1CCCCC1 (stereo not given)
inactive: all assays above

O=C1NC(=O)C(c2ccccc2)(c2ccccc2)N1
inactive: all assays above

CN(C)CCC=C1c2ccccc2CCc2ccccc21
inactive: all assays above

CCCNC(=O)NS(=O)(=O)c1ccc(Cl)cc1
inactive: all assays above

NC(=O)N1c2ccccc2CC(=O)c2ccccc21
inactive: all assays above

Nc1nc2c(ncn2COCCO)c(=O)[nH]1
inactive: all assays above

CCN(CC)CCOC(=O)C1(C2CCCCC2)CCCCC1
inactive: all assays above

CC1=NS(=O)(=O)c2cc(Cl)ccc2N1
inactive: all assays above

COc1ccc([C@@H]2Sc3ccccc3N(CCN(C)C)C(=O)[C@@H]2OC(C)=O)cc1
inactive: all assays above

O=P(O)(O)C(O)(Cc1cccnc1)P(=O)(O)O
inactive: all assays above

Oc1cn2c(n1)Nc1ccc(Cl)c(Cl)c1C2
inactive: all assays above

CNCC[C@@H](Oc1ccccc1C)c1ccccc1
inactive: all assays above

O=C1CCc2ccc(OCCCCN3CCN(c4cccc(Cl)c4Cl)CC3)cc2N1
inactive: all assays above

COC(=O)C(c1ccccc1Cl)N1CCc2sccc2C1 (stereo not given)
inactive: all assays above

COc1nc(N)nc2c1ncn2[C@@H]1O[C@H](CO)[C@@H](O)[C@@H]1O
inactive: all assays above

NC(=Nc1ccccc1)Nc1ccccc1
inactive: all assays above

O=C1N=C(O)CN1/N=C/c1ccc(-c2ccc([N+](=O)[O-])cc2)o1
inactive: all assays above

Nc1ccc(O)c(C(=O)O)c1
inactive: all assays above

CC[C@@H](CO)NCCN[C@@H](CC)CO
inactive: all assays above

C[N+]1(C)CCC(OC(=O)C(O)(c2ccccc2)C2CCCC2)C1 (stereo not given)
inactive: all assays above

N=c1nc(N2CCCCC2)cc(N)n1O
inactive: all assays above

COc1cc2nc(N3CCN(C(=O)C4COc5ccccc5O4)CC3)nc(N)c2cc1OC (stereo not given)
inactive: all assays above

CC(=O)Oc1ccccc1C(=O)Nc1ncc([N+](=O)[O-])s1
inactive: all assays above

NC(=O)c1cn(Cc2c(F)cccc2F)nn1
inactive: all assays above

Cc1ccc(-n2[nH]c(C)c(N=Nc3cccc(-c4cccc(C(=O)O)c4)c3O)c2=O)cc1C
inactive: all assays above

CC(=O)N[C@@H](CS)C(=O)O
inactive: all assays above

NNc1nncc2ccccc12
inactive: all assays above

CCCc1cc(=O)[nH]c(=S)[nH]1
inactive: all assays above

C1N2CN3CN1CN(C2)C3
inactive: all assays above

CC(C)(C)NC(=O)[C@@H]1CN(Cc2cccnc2)CCN1C[C@@H](O)C[C@@H](Cc1ccccc1)C(=O)N[C@H]1c2ccccc2C[C@H]1O
inactive: all assays above

CCN(CC)CCNC(=O)c1cc(Cl)c(N)cc1OC
inactive: all assays above

COc1ccccc1OCC(O)CN1CCN(CC(=O)Nc2c(C)cccc2C)CC1 (stereo not given)
inactive: all assays above

CN1C(CCl)Nc2cc(Cl)c(S(N)(=O)=O)cc2S1(=O)=O (stereo not given)
inactive: all assays above

COC(c1ccccc1)(c1ccccc1)[C@H](Oc1nc(C)cc(C)n1)C(=O)O
inactive: all assays above

CO/N=C1\CN(c2nc3c(cc2F)c(=O)c(C(=O)O)cn3C2CC2)CC1CN (stereo not given)
inactive: all assays above

Cc1ccsc1C(=CCCN1CCC[C@@H](C(=O)O)C1)c1sccc1C
inactive: all assays above

CCn1cc(C(=O)O)c(=O)c2ccc(C)nc21
inactive: all assays above

CCCN1C[C@H](CSC)C[C@@H]2c3cccc4[nH]cc(c34)C[C@H]21
inactive: all assays above

O=c1[nH]cnc2c1ncn2[C@H]1CC[C@@H](CO)O1
inactive: all assays above

Cc1ccc2c(n1)Oc1ccc(C(C)C(=O)OCC(=O)N(C)C)cc1C2 (stereo not given)
inactive: all assays above

CNCCc1ccccn1
inactive: all assays above

CCOC(=O)[C@H](CCc1ccccc1)N[C@@H](C)C(=O)N1Cc2cc(OC)c(OC)cc2C[C@H]1C(=O)O
inactive: all assays above

Cc1onc(-c2ccccc2Cl)c1C(=O)N[C@@H]1C(=O)N2[C@@H]1SC(C)(C)[C@@H]2C(=O)O
inactive: all assays above

COC(=O)[C@H]1[C@H]2C[C@@H]3c4[nH]c5cc(OC)ccc5c4CCN3C[C@H]2C[C@@H](OC(=O)c2cc(OC)c(OC)c(OC)c2)[C@@H]1OC
inactive: all assays above

NCCCC(O)(P(=O)(O)O)P(=O)(O)O
inactive: all assays above

C[C@@H]1C[C@H]2[C@@H]3CCC4=CC(=O)C=C[C@]4(C)[C@@]3(F)[C@@H](O)C[C@]2(C)[C@@]1(O)C(=O)CO
inactive: all assays above

CCOC(=O)[C@H](CCc1ccccc1)N[C@@H](C)C(=O)N1Cc2ccccc2C[C@H]1C(=O)O
inactive: all assays above

CCCCC1=NC2(CCCC2)C(=O)N1Cc1ccc(-c2ccccc2-c2nn[nH]n2)cc1
inactive: all assays above

Cc1ccccc1C(=O)Nc1ccc(C(=O)N2CCCC(O)c3cc(Cl)ccc32)c(C)c1 (stereo not given)
inactive: all assays above

COC(=O)CCc1ccc(OCC(O)CNC(C)C)cc1 (stereo not given)
inactive: all assays above

C=C(CC)C(=O)c1ccc(OCC(=O)O)c(Cl)c1Cl
inactive: all assays above

COc1cc(C(=O)NCc2ccc(OCCN(C)C)cc2)cc(OC)c1OC
inactive: all assays above

NS(=O)(=O)Cc1noc2ccccc12
inactive: all assays above

CNC1(C)C2CCC(C2)C1(C)C (stereo not given)
inactive: all assays above

CCOc1ccc2ccccc2c1C(=O)N[C@@H]1C(=O)N2[C@@H]1SC(C)(C)[C@@H]2C(=O)O
inactive: all assays above
